# Assay results published in PubChem BioAssay AID602248 (The Scripps Research Institute Molecular Screening Center, 2012).
# The whole screen tested about 360,000 compounds, of which about 1,700 (0.47%) were called active. For the sample, actives were picked, then their nearest neighbours and some compounds at random. Unmarked numbers belong to inactive results. Rule as the data show it: active = activation above about 15%; inactive = the rest.
# Assay: counter-screen for M1 agonists: effect in parental CHO-K1 cells (AID 602248);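 also: untransfected CHO-K1 host cells lacking M1 receptor as counterscreen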
# Conditions: Fluo-8 calcium fluorescence, at 3 µM, hits give high values
row,SMILES,activation
1,CC1=C2C(=O)C3C(CC=C4CC(OC5OC(O)C(O)C(O)C5CO)CCC43C)C2CCC12OC1CC(C)CNC1C2C (stereo not given),1.23%
2,CC(C)N(CC#CCC1(O)c2ccccc2-c2ccccc21)C(C)C,0.55%
3,O=C1NC(=O)C(CCc2ccccn2)(Cc2cccc(Cl)c2Cl)C(=O)N1c1ccc(Br)cc1 (stereo not given),4.3%
4,COC(=O)C1=C(c2cccc(OCc3ccccc3)c2)C[C@@H]2CC[C@H]1N2C(=O)NNCc1ccccc1,0.39%
5,CCN1CCN(c2nc3c(c(=O)[nH]2)CCC3)CC1,0.18%
6,CCCCCCCCCCCCn1ccc(=N)cc1,31.4% (active)
7,CN1CCN(C(=S)SCC(=O)Nc2ccc(Cl)cc2C(=O)c2ccccc2)CC1,3.53%
8,CN(C)C(=O)Oc1ccc(OCc2cccc[n+]2C)cc1,-0.29%
9,O=C(COC(=O)c1ccccc1)Nc1ccc(Cl)cc1C(=O)c1ccccc1,0.05%
10,Cc1cc(C(=O)OCC(=O)Nc2c(F)cccc2F)c(C)n1C1CC1,0.33%
11,CCOC(=O)CC1=C(C(=O)OCC)C2(C(=O)N1)C(C(=O)OC)=C(N)Oc1ccccc12 (stereo not given),-0.01%
12,CNC(=O)Nc1ccc(C(O)(C(=O)OC)C(F)(F)F)cc1 (stereo not given),1.17%
13,O=C(CCNS(=O)(=O)c1ccccc1)Nc1ccc(Cl)cc1C(=O)c1ccccc1,16% (active)
14,N=c1ccccn1Cc1ccccc1,15.6% (active)
15,CCCn1c(C(=O)c2ccccc2OC)nc2ccccc21,-0.18%
